From ChEMBL document CHEMBL4513146, “CO-ADD screening of Karazin Kharkiv National University (Ukraine) compounds”
Entries with a potency or affinity are not part of this list.

Tests used:
[1] = tested on: Staphylococcus aureus; conditions: Concentration 32 ug.mL-1;; ASSAY_TEST Inhibition of Bacterial Growth; detection method Absorption (OD600); MEDIA CAMHB; plate type 384well; NBS; CORNING #3640; time 18 hr
[2] = tested on: Escherichia coli; conditions: Concentration 32 ug.mL-1;; ASSAY_TEST Inhibition of Bacterial Growth; detection method Absorption (OD600); MEDIA CAMHB; plate type 384well; NBS; CORNING #3640; time 18 hr

Structure (SMILES)	Inhibition [1] [%]	Inhibition [2] [%]
COc1ccc(-c2cc3c4nnc(SCC(=O)Nc5ccccc5Cl)n4ccn3n2)cc1	-12.96	-8.41
O=C(Cn1nc2c(SCc3ccccc3)nccn2c1=O)NC1CCCCC1	7.46	-4.24
CCCCn1c(=O)c2sccc2n2c(CCC(=O)NC(C)C34CC5CC(CC(C5)C3)C4)nnc12 (configuration not stated)	9.01	0.33
CCOC(=O)c1ccc(NC(=O)Cn2nc3c(SC4CCCCC4)nccn3c2=O)cc1	5.44	-5.89
COc1cccc(-n2ccn3c(SCC(=O)c4c(C)[nH]c5ccccc45)nnc3c2=O)c1	10.32	-7.21
Cc1cc(F)ccc1NC(=O)Cn1nc2c(SCc3ccc(Cl)cc3)nccn2c1=O	7.28	-4.86
Cc1ccc(-c2cc3c4nnc(SCC(=O)Nc5cccc(Cl)c5C)n4ccn3n2)cc1	-6.47	-2.31
Cc1ccc(NC(=O)Cn2nc3c4cc(-c5ccc(C)c(C)c5)nn4ccn3c2=O)c(Cl)c1	9.28	-1.41
O=C(Cn1nc2c(Oc3ccccc3)nccn2c1=O)Nc1ccc(F)cc1Cl	2.27	-4.59
Cc1ccc(NC(=O)Cn2nc3c(Sc4cccc(F)c4)nccn3c2=O)cc1F	12.19	1.14
CCC(C)NC(=O)Cn1c(=O)c2nnc(C)n2c2ccccc21 (configuration not stated)	9.8	-2.5
Cc1ccccc1Nc1cc(C)n2c(=O)n(CCc3ccccc3)nc2n1	-11.65	-1.35
CCCCn1c(=O)c2sccc2n2c(=O)n(CC(=O)c3ccc(C)cc3C)nc12	-3.74	-4.86
COC(=O)c1ccc(NC(=O)Cn2nc3ccc(S(=O)(=O)c4ccccc4)nn3c2=O)cc1	-1.97	-13.66
O=c1c2nnc(SCc3ccccc3Cl)n2ccn1-c1ccc(F)c(F)c1	11.5	-3.79
Cc1ccc(Sc2ccc3nn(CC(=O)Nc4ccc(Br)c(C)c4)c(=O)n3n2)cc1	8.43	-6
CCc1cccc(NC(=O)Cn2nc3ccc(SC(C)C)nn3c2=O)c1	3.75	-0.03
Cc1cc(C)cc(N(Cc2cccc(F)c2)S(=O)(=O)c2cccn3c(C)nnc23)c1	2.22	-5.24
COc1ccc(-c2cc3c4nn(CC(=O)NCc5ccc(Cl)cc5)c(=O)n4ccn3n2)cc1	12.72	5.93
COc1cccc(N(Cc2ccc(F)cc2)S(=O)(=O)c2ccc3nncn3c2)c1	-0.47	-9.93
Cc1nnc2ccc(S(=O)(=O)N(Cc3ccccc3Cl)c3cccc(F)c3)cn12	-1.06	-5.9
O=C(Cn1nc2c(N3CCOCC3)nccn2c1=O)Nc1cccc(C(F)(F)F)c1	4.69	-2.32
CCc1ccccc1NC(=O)Cn1nc2n(CCC(C)C)c(=O)c3sccc3n2c1=O	-2.34	-9.52
COC(=O)c1sccc1NC(=O)CSc1nc2ccccc2n2c(C)nnc12	17.15	5.14

Structure (SMILES)	Inhibition [1] [%]	Inhibition [2] [%]
O=C(Cn1nc2c(N3CCOCC3)nccn2c1=O)NCc1ccc(Cl)cc1	9.06	3.48
CC(C)c1nnc2c(=O)n(CC(=O)Nc3ccc(Br)cc3)c3ccccc3n12	9.7	7.11
NC(=O)CSc1nnc2c(=O)n(-c3ccccc3)ccn12	9.05	0.29
COc1ccccc1-n1ccn2c(SCC(=O)N3CCN(c4ccccc4F)CC3)nnc2c1=O	13.15	-2.51
CCOc1ccc(NC(=O)Cn2nc3c4cc(-c5ccc(C)cc5)nn4ccn3c2=O)cc1	9.82	2.19
O=C(CSc1nnc2c(=O)n(-c3ccc(F)c(F)c3)ccn12)c1ccccc1Cl	3.6	-5.26
COc1cccc(-n2ccn3c(SCC(=O)N4CCN(c5ccc(F)cc5)CC4)nnc3c2=O)c1	6.4	-17.03
Cc1ccc(NC(=O)CSc2nc3ccccc3n3c(C(C)C)nnc23)c(Cl)c1	-3.19	-0.25
O=S(=O)(c1cccn2cnnc12)N(Cc1ccc(F)cc1)c1ccc(F)cc1	8.29	-3.31
COc1ccccc1N1CCN(C(=O)CSc2nc3ccccc3n3c(C(C)C)nnc23)CC1	1.01	3.41
CCOC(=O)C1CCCN(C(=O)Cn2nc3n(CC(C)C)c(=O)c4sccc4n3c2=O)C1 (configuration not stated)	-2.49	-6.05
COc1ccc(CN(c2ccc(F)cc2)S(=O)(=O)c2cccn3cnnc23)cc1F	11.25	-4.31
O=C(CSc1nc2ccccc2n2cnnc12)Nc1ccc2c(c1)OCCO2	6.86	5.63
Cc1ccc(CNC(=O)Cn2nc3c(Sc4ccc(C)cc4C)nccn3c2=O)cc1	-3.31	-11.72
O=S(=O)(c1cccn2cnnc12)N(Cc1ccc(F)cc1)c1ccc(F)c(F)c1	8.71	-1.75
CCCCOc1ccc(-c2cc3c4nnc(SCC(=O)Nc5ccc(OC)cc5)n4ccn3n2)cc1	-5.31	-9.08
Cc1cccc(NC(=O)Cn2nc3ccc(SC(C)(C)C)nn3c2=O)c1	3.72	-1.06
Cc1nnc2ccc(S(=O)(=O)N(Cc3cccc(F)c3)c3cccc(Cl)c3)cn12	1.14	-14.72
CCC(C)NC(=O)Cn1nc2n(CCC(C)C)c(=O)c3sccc3n2c1=O (configuration not stated)	-2.65	-5.43
Cc1cc(C)c(C(=O)CSc2nnc3c(=O)n(-c4ccc(F)cc4)ccn23)cc1C	6.25	-5.27
O=C(Cn1nc2c(N3CCOCC3)nccn2c1=O)N1CCN(c2ccccc2F)CC1	14.68	2.59
Cc1cccc(CSc2nnc3c(=O)n(-c4ccc(Br)cc4)ccn23)c1	20.89	1.19
COc1ccc(-c2cc3c4nn(CC(=O)Nc5cc(C)cc(C)c5)c(=O)n4ccn3n2)cc1	1.97	7.1
Cc1ccc(CN(c2ccc(F)cc2)S(=O)(=O)c2ccc3nnc(C)n3c2)cc1	-8.78	-18.59

Structure (SMILES)	Inhibition [1] [%]	Inhibition [2] [%]
CCOc1ccc(NC(=O)Cn2c(=O)c3nnc(C(C)C)n3c3ccccc32)cc1	13.61	5.76
COc1cccc(NC(=O)Cn2nc3c(=O)n(-c4ccc(Br)cc4)ccn3c2=O)c1	-2.73	-3.42
CSc1ccc(CNC(=O)Cn2nc3c(N4CCN(c5ccccc5)CC4)nccn3c2=O)cc1	15.59	0.69
COc1ccccc1-n1ccn2c(SCC(=O)c3ccc(C)cc3C)nnc2c1=O	6.26	-10.12
Cc1ccc(-c2cc3c4nnc(SCC(=O)Nc5ccc(C#N)cc5)n4ccn3n2)cc1	-4.94	-8.26
COc1ccc(-c2cc3c4nnc(SCC(=O)Nc5ccccc5C(F)(F)F)n4ccn3n2)cc1	-10.53	1.87
CCCCn1c(=O)c2sccc2n2c(=O)n(CC(=O)c3ccc(OC)c(OC)c3)nc12	13.6	0.21
O=C(CSc1nnc2c(=O)n(-c3cccc(F)c3)ccn12)Nc1ccc(Br)cc1F	15.57	-1.22
O=C(Cn1nc2c(SC3CCCCC3)nccn2c1=O)N1CCN(c2ccccc2)CC1	2.31	0.18
Cc1ccc(-n2ccn3c(=O)n(Cc4ccc(F)cc4)nc3c2=O)cc1C	10.94	-2.15
COc1ccc(CN(c2ccc(F)cc2)S(=O)(=O)c2ccc3nnc(C)n3c2)cc1F	-10.32	-13.96
CCc1nnc2c(S(=O)(=O)N(Cc3cc(F)cc(F)c3)c3cccc(F)c3)cccn12	2.06	-5.05
CC(C)c1nnc2c(=O)n(CC(=O)Nc3cccc(F)c3)c3ccccc3n12	22.23	3.96
CCc1nnc2c(S(=O)(=O)N(Cc3cccc(OC)c3)c3ccc(F)cc3)cccn12	-5.69	-8.61
O=C(Cn1nc2c(SC3CCCCC3)nccn2c1=O)N1CCN(c2ccc(F)cc2)CC1	8.31	-3.97
O=S(=O)(c1ccc2nncn2c1)N(Cc1cccc(Cl)c1)c1ccccc1	11.21	-3.7
O=C(Cn1nc2c(SCc3ccccc3)nccn2c1=O)NCc1ccccc1	-16.25	-19.33
Cc1nnc2c(SCC(=O)N3CCN(c4ccc(F)cc4)CC3)nc3ccccc3n12	9.13	7.96
COc1ccc(-c2cc3c4nn(CC(=O)N5CCCc6ccccc65)c(=O)n4ccn3n2)cc1	6.07	1.46
CCc1ccccc1Sc1nccn2c(=O)n(CC(=O)Nc3ccc(OC)c(Cl)c3)nc12	1.89	-5.89
COc1ccc(-c2cc3c4nnc(SCC(=O)Nc5ccc(C#N)cc5)n4ccn3n2)cc1	-3.8	-6.47
COc1cccc(-n2ccn3c(SCC(=O)Nc4ccc(OC)c(OC)c4)nnc3c2=O)c1	14.09	-2.6
CCOc1ccc(-n2ccn3c(SCC(=O)Nc4ccc(CC)cc4)nnc3c2=O)cc1	18.59	-0.7
